# From publication PMC7862700, “An all-to-all approach to the identification of sequence-specific readers for epigenetic DNA modifications on cytosine”
# Assays:
# Test in all cases: DAPPL (digital affinity profiling via proximity ligation, sequencing); 10 mM Tris-HCl pH 7.5, 50 mM NaCl, 1 mM DTT, 4% glycerol, room temperature, 30 min; GST-TFs on glutathione beads, 16-mer random dsDNA library, 0.1% formaldehyde crosslink after washing; high values mean tight binding
# FLI1 = biological target: T1, FLI1 (Homo sapiens, UniProt Q01543 1-452); conditions: protein: recombinant; tags: N-terminal GST; dsDNA, one strand shown
# T1 sequence: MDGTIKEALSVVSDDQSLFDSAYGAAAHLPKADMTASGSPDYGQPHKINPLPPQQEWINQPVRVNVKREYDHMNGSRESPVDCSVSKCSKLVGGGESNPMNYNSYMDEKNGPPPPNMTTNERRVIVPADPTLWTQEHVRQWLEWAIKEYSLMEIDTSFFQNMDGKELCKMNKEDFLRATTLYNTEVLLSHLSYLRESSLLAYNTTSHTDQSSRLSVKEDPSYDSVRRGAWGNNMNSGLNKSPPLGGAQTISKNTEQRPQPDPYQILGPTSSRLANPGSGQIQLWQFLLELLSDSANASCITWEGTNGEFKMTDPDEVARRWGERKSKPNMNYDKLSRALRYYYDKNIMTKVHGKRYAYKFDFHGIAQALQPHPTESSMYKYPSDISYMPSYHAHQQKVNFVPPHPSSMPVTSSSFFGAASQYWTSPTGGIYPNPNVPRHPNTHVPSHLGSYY
# Procedure, shortened: (§1)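 Pools of DNA-barcoded human transcription factors, expressed in yeast as GST fusions on glutathione beads and combined with a tag-only sample, were incubated with 200 nmole of a 16-mer random double-stranded DNA library. Incubation took 30 min at room temperature in Tris/NaCl/DTT/glycerol buffer and was followed by washing, 0.1% formaldehyde crosslinking, proximity ligation (BsaI/T4 ligase, 1 h, 37 °C), PCR amplification and sequencing on an Illumina NextSeq500. Binding signal is the ratio of a hexamer's read frequency for a factor to its frequency for the tag-only sample.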
# ELK1 = biological target: T2, ELK1 (Homo sapiens, UniProt P19419 1-428); conditions: protein: recombinant; tags: N-terminal GST; dsDNA, one strand shown
# T2 sequence: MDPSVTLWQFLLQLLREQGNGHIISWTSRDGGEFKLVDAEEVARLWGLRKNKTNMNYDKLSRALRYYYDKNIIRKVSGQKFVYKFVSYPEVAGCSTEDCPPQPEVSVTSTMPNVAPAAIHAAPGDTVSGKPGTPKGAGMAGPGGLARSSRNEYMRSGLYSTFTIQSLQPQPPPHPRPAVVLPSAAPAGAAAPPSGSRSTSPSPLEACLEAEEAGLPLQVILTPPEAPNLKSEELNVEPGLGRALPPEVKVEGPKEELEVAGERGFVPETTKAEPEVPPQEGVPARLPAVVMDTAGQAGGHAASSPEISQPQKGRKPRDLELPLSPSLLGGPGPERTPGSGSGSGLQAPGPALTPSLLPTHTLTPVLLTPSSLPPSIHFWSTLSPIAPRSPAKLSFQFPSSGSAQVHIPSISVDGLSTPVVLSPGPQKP
# Procedure, shortened: as §1
# GABPA = biological target: T3, GABPA (Homo sapiens, UniProt Q06546 1-454); conditions: protein: recombinant; tags: N-terminal GST; dsDNA, one strand shown
# T3 sequence: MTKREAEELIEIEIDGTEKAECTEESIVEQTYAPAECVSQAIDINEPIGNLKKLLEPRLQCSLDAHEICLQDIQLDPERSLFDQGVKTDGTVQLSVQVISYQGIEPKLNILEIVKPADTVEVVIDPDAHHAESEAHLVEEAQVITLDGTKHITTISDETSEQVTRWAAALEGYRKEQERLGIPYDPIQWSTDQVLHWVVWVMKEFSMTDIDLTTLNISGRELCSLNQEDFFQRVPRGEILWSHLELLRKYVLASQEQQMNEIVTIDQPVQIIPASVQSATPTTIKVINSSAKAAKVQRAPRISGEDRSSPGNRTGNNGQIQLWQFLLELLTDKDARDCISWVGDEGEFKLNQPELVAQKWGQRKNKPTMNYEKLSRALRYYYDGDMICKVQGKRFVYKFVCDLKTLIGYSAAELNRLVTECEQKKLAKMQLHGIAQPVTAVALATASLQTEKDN
# Procedure, shortened: as §1
# ERG = biological target: T4, ERG (Homo sapiens, UniProt P11308 1-479); conditions: protein: recombinant; tags: N-terminal GST; dsDNA, one strand shown
# T4 sequence: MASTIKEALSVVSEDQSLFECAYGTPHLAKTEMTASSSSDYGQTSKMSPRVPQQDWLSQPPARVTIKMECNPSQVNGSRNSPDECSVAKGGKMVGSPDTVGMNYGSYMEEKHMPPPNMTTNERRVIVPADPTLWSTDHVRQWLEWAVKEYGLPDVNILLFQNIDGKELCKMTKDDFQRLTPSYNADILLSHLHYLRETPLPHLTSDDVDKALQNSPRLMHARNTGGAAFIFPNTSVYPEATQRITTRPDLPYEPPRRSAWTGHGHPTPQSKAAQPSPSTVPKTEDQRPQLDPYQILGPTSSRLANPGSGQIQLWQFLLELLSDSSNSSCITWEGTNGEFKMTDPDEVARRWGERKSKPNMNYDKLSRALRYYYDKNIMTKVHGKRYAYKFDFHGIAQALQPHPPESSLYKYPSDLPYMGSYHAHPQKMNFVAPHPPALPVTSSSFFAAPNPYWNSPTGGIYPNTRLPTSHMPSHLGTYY
# Procedure, shortened: as §1
# ELF1 = ELF1 (Homo sapiens, UniProt P32519 1-619); conditions: protein: recombinant; tags: N-terminal GST; dsDNA, one strand shown
# Sequence of ELF1 (P32519 whole entry): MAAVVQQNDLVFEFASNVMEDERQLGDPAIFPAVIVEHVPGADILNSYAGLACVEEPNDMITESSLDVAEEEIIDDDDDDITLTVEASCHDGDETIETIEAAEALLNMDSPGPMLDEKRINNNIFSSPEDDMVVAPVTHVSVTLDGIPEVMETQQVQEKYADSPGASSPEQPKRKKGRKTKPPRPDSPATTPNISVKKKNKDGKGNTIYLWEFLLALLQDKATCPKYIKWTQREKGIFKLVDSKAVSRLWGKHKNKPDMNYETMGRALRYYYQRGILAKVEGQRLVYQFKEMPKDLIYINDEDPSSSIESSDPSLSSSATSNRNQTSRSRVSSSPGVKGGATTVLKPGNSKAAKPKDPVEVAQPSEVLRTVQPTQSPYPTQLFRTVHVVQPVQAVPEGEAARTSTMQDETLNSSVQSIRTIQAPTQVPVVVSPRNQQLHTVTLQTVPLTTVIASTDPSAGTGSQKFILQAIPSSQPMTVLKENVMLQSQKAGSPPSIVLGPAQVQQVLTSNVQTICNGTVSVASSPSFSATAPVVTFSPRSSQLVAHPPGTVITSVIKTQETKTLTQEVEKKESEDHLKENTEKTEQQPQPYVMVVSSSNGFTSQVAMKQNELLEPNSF
# Procedure, shortened: as §1
# EHF = biological target: T5, EHF (Homo sapiens, UniProt Q9NZC4 1-300); conditions: protein: recombinant; tags: N-terminal GST; dsDNA, one strand shown
# T5 sequence: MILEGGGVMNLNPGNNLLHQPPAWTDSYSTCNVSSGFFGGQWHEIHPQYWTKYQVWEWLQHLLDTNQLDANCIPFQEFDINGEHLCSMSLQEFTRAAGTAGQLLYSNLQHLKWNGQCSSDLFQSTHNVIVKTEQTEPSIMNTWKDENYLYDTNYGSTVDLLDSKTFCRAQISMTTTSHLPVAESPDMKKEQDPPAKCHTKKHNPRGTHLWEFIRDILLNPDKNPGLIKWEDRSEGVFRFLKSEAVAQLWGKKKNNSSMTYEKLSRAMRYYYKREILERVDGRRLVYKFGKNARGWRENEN
# Procedure, shortened: as §1
# SPI1 = SPI1 (Homo sapiens, UniProt P17947 1-270); conditions: protein: recombinant; tags: N-terminal GST; dsDNA, one strand shown
# Procedure, shortened: as §1
# SPIB = SPIB (Homo sapiens, UniProt Q01892 1-262); conditions: protein: recombinant; tags: N-terminal GST; dsDNA, one strand shown
# Sequence of SPIB (Q01892 whole entry): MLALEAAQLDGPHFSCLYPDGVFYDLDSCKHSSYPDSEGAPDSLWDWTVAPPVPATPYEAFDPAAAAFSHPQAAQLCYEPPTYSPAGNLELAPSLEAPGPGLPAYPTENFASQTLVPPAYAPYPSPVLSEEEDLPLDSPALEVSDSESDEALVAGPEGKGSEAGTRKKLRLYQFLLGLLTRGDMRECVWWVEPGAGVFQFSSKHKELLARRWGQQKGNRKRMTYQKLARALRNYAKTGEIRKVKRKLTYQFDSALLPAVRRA
# Procedure, shortened: as §1
# ELK3 = biological target: T6, ELK3 (Homo sapiens, UniProt P41970 1-407); conditions: protein: recombinant; tags: N-terminal GST; dsDNA, one strand shown
# T6 sequence: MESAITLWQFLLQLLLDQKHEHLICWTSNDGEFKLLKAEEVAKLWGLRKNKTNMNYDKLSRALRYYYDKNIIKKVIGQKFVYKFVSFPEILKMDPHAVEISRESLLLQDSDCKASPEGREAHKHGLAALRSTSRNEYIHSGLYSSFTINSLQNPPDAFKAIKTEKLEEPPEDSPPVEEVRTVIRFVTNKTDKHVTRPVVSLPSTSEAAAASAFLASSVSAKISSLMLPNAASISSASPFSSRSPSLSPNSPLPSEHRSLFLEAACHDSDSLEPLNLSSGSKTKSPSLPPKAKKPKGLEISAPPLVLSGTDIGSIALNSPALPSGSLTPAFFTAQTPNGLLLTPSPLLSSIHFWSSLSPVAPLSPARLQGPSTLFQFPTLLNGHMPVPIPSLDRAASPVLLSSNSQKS
# Procedure, shortened: as §1
# FEV = biological target: T7, FEV (Homo sapiens, UniProt Q99581 1-238); conditions: protein: recombinant; tags: N-terminal GST; dsDNA, one strand shown
# T7 sequence: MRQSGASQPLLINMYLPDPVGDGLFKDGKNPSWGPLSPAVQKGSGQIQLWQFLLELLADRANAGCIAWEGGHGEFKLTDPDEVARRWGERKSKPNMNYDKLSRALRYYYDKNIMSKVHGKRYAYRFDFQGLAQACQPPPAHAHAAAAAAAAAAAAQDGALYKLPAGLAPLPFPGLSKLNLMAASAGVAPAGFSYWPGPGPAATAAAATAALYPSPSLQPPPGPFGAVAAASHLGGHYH
# Procedure, shortened: as §1
# ETV5 = ETV5 (Homo sapiens, UniProt P41161 1-510); conditions: protein: recombinant; tags: N-terminal GST; dsDNA, one strand shown
# Sequence of ETV5 (P41161 whole entry): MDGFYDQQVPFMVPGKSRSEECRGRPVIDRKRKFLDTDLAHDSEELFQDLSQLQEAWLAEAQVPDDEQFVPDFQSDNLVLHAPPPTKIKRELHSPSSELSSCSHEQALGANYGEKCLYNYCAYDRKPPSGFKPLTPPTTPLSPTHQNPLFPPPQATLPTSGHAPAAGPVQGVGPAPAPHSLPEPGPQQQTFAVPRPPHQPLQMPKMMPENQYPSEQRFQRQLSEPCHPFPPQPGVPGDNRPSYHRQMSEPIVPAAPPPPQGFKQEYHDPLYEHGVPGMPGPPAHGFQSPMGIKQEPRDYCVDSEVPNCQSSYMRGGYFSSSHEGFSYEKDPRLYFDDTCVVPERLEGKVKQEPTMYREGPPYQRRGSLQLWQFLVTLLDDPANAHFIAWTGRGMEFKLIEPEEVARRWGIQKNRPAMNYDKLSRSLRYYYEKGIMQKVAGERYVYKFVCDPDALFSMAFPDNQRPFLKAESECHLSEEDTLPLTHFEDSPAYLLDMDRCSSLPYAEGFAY
# Procedure, shortened: as §1
# HSF1 = HSF1 (Homo sapiens, UniProt Q00613 1-529); conditions: protein: recombinant; tags: N-terminal GST; chain copies: 3; dsDNA, one strand shown
# Sequence of HSF1 (Q00613 whole entry): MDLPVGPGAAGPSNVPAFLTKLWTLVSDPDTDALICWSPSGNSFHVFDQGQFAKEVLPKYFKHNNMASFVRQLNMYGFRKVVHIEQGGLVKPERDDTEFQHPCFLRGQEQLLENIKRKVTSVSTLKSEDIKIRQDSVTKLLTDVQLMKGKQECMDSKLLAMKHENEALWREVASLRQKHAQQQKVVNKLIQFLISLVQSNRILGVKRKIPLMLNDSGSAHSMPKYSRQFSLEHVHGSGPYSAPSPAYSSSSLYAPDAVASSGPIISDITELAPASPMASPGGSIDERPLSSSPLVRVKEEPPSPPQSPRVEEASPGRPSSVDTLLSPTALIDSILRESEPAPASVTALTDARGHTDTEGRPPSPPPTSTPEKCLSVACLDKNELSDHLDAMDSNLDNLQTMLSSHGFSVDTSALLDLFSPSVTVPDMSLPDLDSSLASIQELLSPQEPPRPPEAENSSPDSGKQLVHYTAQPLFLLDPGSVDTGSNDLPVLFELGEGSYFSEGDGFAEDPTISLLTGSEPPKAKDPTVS
# Procedure, shortened: as §1
# SPIC = biological target: T8, SPIC (Homo sapiens, UniProt Q8N5J4 1-248); conditions: protein: recombinant; tags: N-terminal GST; dsDNA, one strand shown
# T8 sequence: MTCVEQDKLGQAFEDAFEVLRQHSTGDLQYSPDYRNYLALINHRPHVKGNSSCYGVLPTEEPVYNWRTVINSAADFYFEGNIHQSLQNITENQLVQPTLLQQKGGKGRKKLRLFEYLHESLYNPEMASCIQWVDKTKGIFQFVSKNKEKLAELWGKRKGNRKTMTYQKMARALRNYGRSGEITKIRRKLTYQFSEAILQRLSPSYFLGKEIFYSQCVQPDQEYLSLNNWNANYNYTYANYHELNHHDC
# Procedure, shortened: as §1
# ELF4 = ELF4 (Homo sapiens, UniProt Q99607 1-663); conditions: protein: recombinant; tags: N-terminal GST; dsDNA, one strand shown
# Sequence of ELF4 (Q99607 whole entry): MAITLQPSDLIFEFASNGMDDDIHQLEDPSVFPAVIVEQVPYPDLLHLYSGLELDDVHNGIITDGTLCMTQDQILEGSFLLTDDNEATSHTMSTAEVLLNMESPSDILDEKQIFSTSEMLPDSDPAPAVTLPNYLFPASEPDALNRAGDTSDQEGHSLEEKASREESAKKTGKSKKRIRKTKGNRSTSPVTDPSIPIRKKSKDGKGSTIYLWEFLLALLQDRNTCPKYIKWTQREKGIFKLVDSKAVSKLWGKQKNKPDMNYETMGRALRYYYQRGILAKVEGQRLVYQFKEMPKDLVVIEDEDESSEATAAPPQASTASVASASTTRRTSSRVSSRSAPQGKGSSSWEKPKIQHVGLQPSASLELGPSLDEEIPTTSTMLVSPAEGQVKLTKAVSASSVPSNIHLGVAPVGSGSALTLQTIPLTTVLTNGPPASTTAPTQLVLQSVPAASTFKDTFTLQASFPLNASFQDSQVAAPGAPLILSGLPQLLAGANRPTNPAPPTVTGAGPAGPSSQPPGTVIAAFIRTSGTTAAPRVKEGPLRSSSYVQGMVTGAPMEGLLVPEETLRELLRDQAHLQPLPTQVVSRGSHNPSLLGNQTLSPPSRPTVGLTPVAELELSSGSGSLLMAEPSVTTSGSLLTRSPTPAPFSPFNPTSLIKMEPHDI
# Procedure, shortened: as §1
# ELK4 = biological target: T9, ELK4 (Homo sapiens, UniProt P28324-2 1-405); conditions: protein: recombinant; tags: N-terminal GST; dsDNA, one strand shown
# T9 sequence: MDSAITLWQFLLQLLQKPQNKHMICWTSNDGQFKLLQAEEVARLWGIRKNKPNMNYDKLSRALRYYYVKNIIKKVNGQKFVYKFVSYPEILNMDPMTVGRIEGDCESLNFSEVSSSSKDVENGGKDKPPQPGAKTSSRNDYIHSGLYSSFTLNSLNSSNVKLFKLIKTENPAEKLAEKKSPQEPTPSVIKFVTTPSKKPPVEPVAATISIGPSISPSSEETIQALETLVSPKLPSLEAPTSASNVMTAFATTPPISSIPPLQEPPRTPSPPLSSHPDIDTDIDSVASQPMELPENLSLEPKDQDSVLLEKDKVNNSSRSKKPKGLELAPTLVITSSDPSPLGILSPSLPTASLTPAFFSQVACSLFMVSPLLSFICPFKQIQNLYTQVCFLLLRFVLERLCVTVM
# Procedure, shortened: as §1
# ETV2 = biological target: T10, ETV2 (Homo sapiens, UniProt O00321 1-342); conditions: protein: recombinant; tags: N-terminal GST; dsDNA, one strand shown
# T10 sequence: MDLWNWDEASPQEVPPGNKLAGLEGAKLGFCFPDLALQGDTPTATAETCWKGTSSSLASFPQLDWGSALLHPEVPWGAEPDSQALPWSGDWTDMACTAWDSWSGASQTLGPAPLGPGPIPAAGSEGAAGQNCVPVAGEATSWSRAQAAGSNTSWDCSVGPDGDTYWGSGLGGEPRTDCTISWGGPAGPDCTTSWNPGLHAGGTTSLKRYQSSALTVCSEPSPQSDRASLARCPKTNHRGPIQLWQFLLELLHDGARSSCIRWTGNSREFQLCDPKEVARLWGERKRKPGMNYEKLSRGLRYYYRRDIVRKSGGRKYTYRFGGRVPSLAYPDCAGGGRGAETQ
# Procedure, shortened: as §1
# ELF3 = biological target: T11, ELF3 (Homo sapiens, UniProt P78545 1-371); conditions: protein: recombinant; tags: N-terminal GST; dsDNA, one strand shown
# T11 sequence: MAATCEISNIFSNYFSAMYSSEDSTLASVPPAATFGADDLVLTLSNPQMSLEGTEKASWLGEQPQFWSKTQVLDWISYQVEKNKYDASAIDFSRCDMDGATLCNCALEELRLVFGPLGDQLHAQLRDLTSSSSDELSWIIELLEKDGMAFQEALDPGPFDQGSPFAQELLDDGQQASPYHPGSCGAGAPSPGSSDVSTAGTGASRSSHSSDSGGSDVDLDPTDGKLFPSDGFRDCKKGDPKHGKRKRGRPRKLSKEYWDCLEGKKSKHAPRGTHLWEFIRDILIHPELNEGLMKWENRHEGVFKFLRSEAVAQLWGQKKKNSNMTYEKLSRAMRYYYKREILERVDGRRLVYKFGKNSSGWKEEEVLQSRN
# Procedure, shortened: as §1
# CRX = CRX (Homo sapiens, UniProt O43186 1-299); conditions: protein: recombinant; tags: N-terminal GST; dsDNA, one strand shown
# Sequence of CRX (O43186 whole entry): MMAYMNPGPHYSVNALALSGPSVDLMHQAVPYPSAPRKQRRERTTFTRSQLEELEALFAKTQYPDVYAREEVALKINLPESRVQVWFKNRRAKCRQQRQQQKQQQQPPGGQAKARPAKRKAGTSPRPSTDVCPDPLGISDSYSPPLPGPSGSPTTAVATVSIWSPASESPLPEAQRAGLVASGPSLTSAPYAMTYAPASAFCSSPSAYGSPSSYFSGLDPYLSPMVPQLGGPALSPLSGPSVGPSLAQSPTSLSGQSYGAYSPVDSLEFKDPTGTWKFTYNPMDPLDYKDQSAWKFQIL
# Procedure, shortened: as §1
# ETV1 = ETV1 (Homo sapiens, UniProt P50549 1-477); conditions: protein: recombinant; tags: N-terminal GST; dsDNA, one strand shown
# Sequence of ETV1 (P50549 whole entry): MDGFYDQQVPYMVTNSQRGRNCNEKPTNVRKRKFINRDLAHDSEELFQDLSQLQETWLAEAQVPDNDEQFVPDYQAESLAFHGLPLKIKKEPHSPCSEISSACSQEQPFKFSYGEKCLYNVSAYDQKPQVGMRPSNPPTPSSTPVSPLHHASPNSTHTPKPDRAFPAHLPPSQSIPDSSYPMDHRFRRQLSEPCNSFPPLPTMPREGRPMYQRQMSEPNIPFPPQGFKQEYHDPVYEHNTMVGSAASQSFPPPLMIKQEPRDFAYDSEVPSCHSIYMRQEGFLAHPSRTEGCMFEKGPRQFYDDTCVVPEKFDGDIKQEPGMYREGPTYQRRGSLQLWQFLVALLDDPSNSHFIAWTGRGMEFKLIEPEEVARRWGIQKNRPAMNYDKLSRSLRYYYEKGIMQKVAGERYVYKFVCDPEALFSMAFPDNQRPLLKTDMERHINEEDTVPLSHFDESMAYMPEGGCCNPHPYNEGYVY
# Procedure, shortened: as §1
sequence,measurement,setting,value
AATGCA,binding signal,FLI1,"1.25 fold enrichment (6-mer frequency, TF over GST control)"
same,binding signal,ELK1,"1.28 fold enrichment (6-mer frequency, TF over GST control)"
same,binding signal,GABPA,"1.28 fold enrichment (6-mer frequency, TF over GST control)"
same,binding signal,ERG,"1.29 fold enrichment (6-mer frequency, TF over GST control)"
same,binding signal,ELF1,"1.27 fold enrichment (6-mer frequency, TF over GST control)"
same,binding signal,EHF,"1.25 fold enrichment (6-mer frequency, TF over GST control)"
same,binding signal,SPI1,"1.21 fold enrichment (6-mer frequency, TF over GST control)"
same,binding signal,SPIB,"1.34 fold enrichment (6-mer frequency, TF over GST control)"
same,binding signal,ELK3,"1.3 fold enrichment (6-mer frequency, TF over GST control)"
same,binding signal,FEV,"1.31 fold enrichment (6-mer frequency, TF over GST control)"
same,binding signal,ETV5,"1.29 fold enrichment (6-mer frequency, TF over GST control)"
same,binding signal,HSF1,"1.11 fold enrichment (6-mer frequency, TF over GST control)"
same,binding signal,SPIC,"1.28 fold enrichment (6-mer frequency, TF over GST control)"
same,binding signal,ELF4,"1.3 fold enrichment (6-mer frequency, TF over GST control)"
same,binding signal,ELK4,"1.31 fold enrichment (6-mer frequency, TF over GST control)"
same,binding signal,ETV2,"1.25 fold enrichment (6-mer frequency, TF over GST control)"
same,binding signal,ELF3,"1.33 fold enrichment (6-mer frequency, TF over GST control)"
same,binding signal,CRX,"1.14 fold enrichment (6-mer frequency, TF over GST control)"
same,binding signal,ETV1,"1.25 fold enrichment (6-mer frequency, TF over GST control)"
